In ChEMBL document CHEMBL4296182, “CO-ADD screening of NIH NCI Diversity Set V”:
Several values for one entry are separate records, joined by “and”; a condition that tells them apart may be missing. Equal values may be shown once. For some assays here: Results with a measured potency or affinity are listed apart.

Key:
[1] = test system: Staphylococcus aureus; assay: Antibacterial activity against Staphylococcus aureus MRSA ATCC 43300 (CO-ADD:GP_020); MIC in CAMBH media using NBS plates, by Resazurin F(560/590); format: functional; settings: Concentration 20 uM, ASSAY_TEST Inhibition of Bacterial Growth, detection method Resazurin, Fluorescence (ex560/em590), MEDIA CAMHB, plate type 384well, CORNING #3640, time 18 hr
[2] = test system: Acinetobacter baumannii; assay: Antibacterial activity against Acinetobacter baumannii ATCC 19606 (CO-ADD:GN_034); MIC in CAMBH media using NBS plates, by Resazurin F(560/590); format: functional; settings: Concentration 20 uM, ASSAY_TEST Inhibition of Bacterial Growth, detection method Resazurin, Fluorescence (ex560/em590), MEDIA CAMHB, plate type 384well, CORNING #3640, time 18 hr
[3] = test system: Escherichia coli; assay: Antibacterial activity against Escherichia coli ATCC 25922 (CO-ADD:GN_001); MIC in CAMBH media using NBS plates, by Resazurin F(560/590); format: functional; settings: Concentration 20 uM, ASSAY_TEST Inhibition of Bacterial Growth, detection method Resazurin, Fluorescence (ex560/em590), MEDIA CAMHB, plate type 384well, CORNING #3640, time 18 hr
[4] = test system: Klebsiella pneumoniae; settings: Concentration 20 uM, ASSAY_TEST Inhibition of Bacterial Growth, detection method Absorption (OD600), MEDIA CAMHB, plate type 384well, NBS, CORNING #3640, time 18 hr
[5] = test system: Candida albicans; settings: 20 µM
[6] = test system: Cryptococcus neoformans; settings: Concentration 20 uM, ASSAY_TEST Inhibition of Fungal Growth, detection method Resazurin, Absorption (OD600-OD570), plate type 384well, NBS, CORNING #3640

Compound	Inhibition [1] [%]	Inhibition [2] [%]	Inhibition [3] [%]	Inhibition [4] [%]	Inhibition [5]	Inhibition [6] [%]	Inhibition ([1]; 18 h, 20 µM)	Inhibition ([2]; 18 h, 20 µM)	Inhibition ([4]; 20 µM)	Inhibition ([6]; 20 µM)
COc1ccc(CC(=O)c2ccc(O)cc2O)cc1 [ONONETIN]	1.4	4.43	2.27	20.95	17.6%	-13.72				
CC(=O)O[C@H]1CC[C@@]2(C)[C@@H](CC[C@@H]3[C@@H]2CC(=O)[C@@]2(C)[C@H]3C[C@@H]3CC(C)=CC(=O)[C@@H]32)C1	25.43	-5.19	14.73	18.64	2.5%	-9.27				
O=NC1=C(c2cccc([N+](=O)[O-])c2)Nc2ccccc2S1	0.76	0.77	-6.48	32.11	13.1%	-8.32				
C#CCNc1ccc(C(=O)OCC)cc1	7.69	8.65	-0.61	11.49	5%	-3.8				
CS(=O)(=O)Oc1ccc(Br)c2cccnc12	10.68	10.16	3.51	19.67	4.07%	-11.45				
COC(=O)C1=C(C)NC(C)=C(C(=O)OC)C(N2C(=O)CCC2=O)C1 (stereo not drawn)	18.88	6.44	0.27	9.26	2.3%	-2.75				
Cn1c(SCc2ccccn2)nc2c1c(=O)[nH]c(=O)n2C	7.99	-7.81	13.96	9.58	0.41%	-8.81				
Cn1ncc2c(Sc3ccc(Cl)cc3)ncnc21	-1.32	15.79	-1.92	2.06	4.47%	-10.69				
O=C(CC1(O)CCCCC1)OC1CCCC1	-23.97	3.29	-15.82	-7.74	2.66%	30.45				
Nc1ccc(C(=O)Oc2ccc([N+](=O)[O-])cc2)cc1	12.07	4.99	4.45	11.91	3.13%	-14.05				
Cc1c(Cl)ccc2c(C(=O)O)cc(-c3ccccc3)nc12	-8.14	11.6	2.11	26.83	2.48%	13.39				
OC(COc1cccc2ccccc12)CN1CCN(c2ccc(Cl)cc2)CC1 (stereo not drawn)					1.46% and -1.63%		7.27% and -7.63%	6.27% and 10.91%	26.3% and 15.3%	-9.84% and -9.74%
Cn1ncc2c(Nc3ccccc3Cl)nc(Nc3ccccc3Cl)nc21	12.86	-3.35	-7.44	23.76	8.17%	-4.25				
O=c1cc(-c2ccccc2)oc2ccc(O)cc12 [6-HYDROXYFLAVONE]	-4.33	-2.45	-5.6	8.45	7.78%	-10.88				
Brc1csc2ncccc12	8.68	14.4	-1.37	10.17	7.21%	-5.07				
Nc1ncnc2c1ncn2C1OC(CO)C(O)C1N (stereo not drawn)	-5.5	-14.65	5.58	3.14	-0.11%	-5.11				
Br.CN(C)c1n/c(=N/Cc2ccco2)ss1	15.96	6	7.56	27.1	6.89%	-13.39				
CCn1c2ccccc2c2cc(NC(=O)Nc3ccc([N+](=O)[O-])cc3C)ccc21	15.43	8.35	6.19	0.72	18.4%	0.49				
CSc1cccc(NC(=O)OC2CCCCCCCCCCC2)c1	23.58	6.29	14.03	20.05	2.81%	-2.07				
CCCCC[C@H](O)/C=C/[C@@H]1[C@@H](C/C=C\CCCC(=O)O)[C@@H](O)C[C@H]1O.NC(CO)(CO)CO [DINOPROST TROMETHAMINE]	12.44	-5.18	11.57	16.21	-0.17%	-7.36				
CC1(C)OC2CC(=O)OCC23C1CC(=O)C1(C)C3CCC2(C)C(c3ccoc3)OC(=O)C3OC321 (stereo not drawn)	21.22	-6.97	8.41	8.88	0.13%	-7.86				
CN(C)Cc1cc(C(F)(F)F)ccc1C(O)(c1ccccc1)c1ccccc1	9.65	13.38	9.52	10.99	-1.43%	-9.44				
COC(=O)c1cc(C)nc2c(C)cc3[nH]c4ccccc4c3c12	-3.37	-0.23	-15.24	17.6	8.78%	0.02				
O=C1OCC/C1=C\NCCCCCCCCN/C=C1\CCOC1=O	-2.67	17.83	3.41	9.43	0.08%	-12.67				
CCNc1nc(NC(C)C)nc(-c2ccncc2)n1	6.99	-1.34	9.95	10	1.8%	-10.92				

Compound	Inhibition [1] [%]	Inhibition [2] [%]	Inhibition [3] [%]	Inhibition [4] [%]	Inhibition [5]	Inhibition [6] [%]	Inhibition ([1]; 18 h, 20 µM)	Inhibition ([2]; 18 h, 20 µM)	Inhibition ([4]; 20 µM)	Inhibition ([6]; 20 µM)
O=C(Nc1ccc(Br)c2ccccc12)c1ccc2ccccc2c1O	0.57	-4.06	-4.98	22.07	4.96%	1.39				
CCOC(=O)C(Cc1ccc(O)cc1)Nc1nc2ccccc2o1 (stereo not drawn)	27.08	-2.1	6.27	19.95	10.7%	8.22				
CCCCCc1cc(O)nc(S)n1	5.4	-7.23	3.05	2.8	1.05%	-4.11				
Cc1nc(Br)c(Br)c(C)c1Br	1.89	-12.31	7.33	11.41	4.5%	-9.77				
OCc1ncc(-c2ccccc2)s1	-7.34	-9.91	3.7	5.05	2.13%	-4.82				
O=C(NC(=S)Nc1ccccn1)c1ccccc1	-7.14	-16.09	5.5	8.04	10.1%	-15.94				
CCCC1OC(c2cc3c(cc2Cl)OCO3)OCC1CC (stereo not drawn)	3.15	-17.34	11.31	6.46	5.6%	-15.5				
Sc1cnnc2ccccc12	-0.57	-12.95	-15.13	9.37	6.56%	22.39				
Cc1cc2c3ccccc3ncn2n1	14.33	-9.67	5.54	9.54	5.02%	-5.91				
O=C(O)c1ccc(O)c(O)c1 [PROTOCATECHUIC ACID]	11.87	-8.73	11.18	17.43	-0.18%	-4.26				
O=C(Nc1ccccc1)Nc1ccccn1	15.92	-11.25	6.37	12.38	3.3%	-4.64				
O=C(CN1CCOCC1)N1CCOCC1	15.46	-15.04	7.84	3.48	-1.35%	-8.59				
COc1cc(O)c(C(=O)/C=C/c2ccccc2)c(OC)c1 [FLAVOKAWAIN B]	9.23	7.33	2.45	12.32	6.59%	-7.74				
Nc1nc(N)nc(-c2ccccc2-c2nc(N)nc(N)n2)n1	10.97	8.5	-2.58	13.54	6.82%	-8.57				
N=C(N)NC(=S)Nc1ccc(Cl)cc1	29.08	3.91	19.57	9.15	20%	-7.26				
CN(NC(=O)C(=O)NCc1ccco1)C(=O)NC1CCCCC1	1.27	11.61	-11.28	10.63	4.23%	3.93				
OCc1ncccc1O	-1.04	-10.34	-5.68	25.51	3.22%	0.67				
CS/C(=C\c1ccc(C(=O)c2ccc(C)cc2)n1C)[S+](C)[O-] (stereo not drawn)	7.5	7.53	1.09	18.35	3.75%	1.32				
COc1cc2c(cc1OC)C(/C=C/c1ccco1)=NCC2.O=S(=O)(O)O	23.97	13.38	7.22	11.02	-0.93%	-6.67				
O=C(Nc1ccc(Nc2ccccc2)cc1)Nc1ccccc1Cl	-2.92	1.03	8.7	12.39	2.75%	-5.44				
c1ccc(-c2nnc(-c3ccccc3)nn2)cc1	8.93	4.53	11.38	-4.08	-1.88%	-7.33				
Clc1nnc(NC2CCCCC2)c(Cl)c1Cl	-0.25	-5.61	15.05	1.58	27.2%	-9.26				
CCCCc1c(C)nc(S)nc1O	16.17	-14.45	9.4	7.26	2.04%	-3.51				
NC(=O)c1ccccc1NC(=O)c1ccccc1Cl	-3.45	-12.19	7.56	6.89	2.67%	-15.77				
